The campaign covered roughly 52,000 compounds. About 4,300 (8.3%) were called active. The sample as a whole holds a higher share of actives than the screen did. Values without a mark were called inactive. No stated cut-off is given here; in the data, active means survival mostly below about 52% (no sharp cut-off); inactive means mostly above about 56%.
Tested on: DeltatarO mutant
Experiment: growth inhibition of S. aureus wild type versus tarO mutant, primary screen, teichoic acid synthesis inhibitors, RN4220, OD600 (AID 463173)
Details: OD600, 18 h, hits give low values, screened at 18.75 µg/mL (by protocol)

SMILES	survival
CCOC(=O)Cc1ccc(NC(=O)N2CCC(CN3CCCCCC3)CC2)cc1	80%
CCOC(=O)c1ccc(-c2ccc(/C=C(\C#N)C(=O)Nc3ccc(C)cc3OC)o2)cc1	76%
COc1cccc(OC)c1Cn1nnc2c(=O)[nH]c(C3CCN(C(=O)c4ccccc4)CC3)nc21	56%
O=c1c2ccccc2n(Cc2cccc(F)c2)c(=O)n1Cc1ccccc1Cl	29% (active)
CC(C)C(=O)Nc1cccc(-c2nc3ccccc3o2)c1	112%
O=C(CCCN1C(=O)C(c2ccccc2)Oc2cccnc21)Nc1ccccc1C(F)(F)F (stereo unspecified)	100%
Cc1cccc(C)c1OCCSc1nc2ccccc2n1CC(=O)O	83%
COc1ccc(C(=O)Nc2nnc(S(=O)(=O)N(CC(C)C)c3ccc(C)cc3)s2)cc1OC	68%
Cn1c(=O)c(=O)n(C)c2cc(S(=O)(=O)CCC(=O)Nc3ccc(F)cc3)ccc21	83%
Cc1occc1-c1nnc(SCC(=O)NCc2ccc3c(c2)OCO3)n1CC(C)C	88%
Cc1oc2ncn(C)c(=O)c2c1C(=O)N1CCN(c2ccc(Cl)cc2)CC1	61%
CCOc1ccc(-n2nc3ccc(NC(=O)c4ccc(-c5cccc(Cl)c5)o4)cc3n2)cc1	45% (active)
COc1ccc(NC(=O)c2ccc3c(SCC(=O)O)c4c(nc3c2)CCCC4)c(OC)c1	55%
O=C(Nc1nncs1)C1c2ccccc2Oc2ccccc21	108%
O=C(Cn1ncc2ccsc2c1=O)N1CCN(c2ccc(Cl)cc2)CC1	78%
Cc1oc2ccc(O)c(CN3CCCC3)c2c1C(=O)Nc1cccc(Cl)c1C	71%
O=C(CSc1ncc(-c2ccccc2)[nH]1)Nc1ccccc1	64%
O=C(CSc1nc(-c2ccccc2)cc(=O)[nH]1)Nc1ccccc1	77%
COc1cc(OC)c(NC(=O)N2CC=C(c3c[nH]c4ccccc34)CC2)cc1Cl	75%
COc1cccc(NC(=O)CSc2nnc(COc3ccc(Cl)cc3)o2)c1	57% (active)
Cc1ccc(-n2c(CCC(=O)O)ccc2-c2cccs2)cc1Cl	86%
CCOC(=O)c1c(C)[nH]c(C)c1S(=O)(=O)N(C)CC(=O)Nc1cc(Cl)ccc1OC	117%
CCCOc1ccc(-c2nc3ccccc3c(=O)o2)cc1	64%
Cc1ccc2cccc(NC(=O)c3ccc(-c4cc(Cl)ccc4Cl)o3)c2n1	71%
COc1ccc(S(=O)(=O)c2c(C)c(NS(=O)(=O)c3ccccc3)cc(C)c2O)cc1	67%
Cc1ccccc1OCC(O)Cn1c(=N)n(CCN2CCCCC2)c2ccccc21 (stereo unspecified)	71%

SMILES	survival
O=C(Oc1ccc(F)cc1)c1nc(SCc2ccc(F)cc2)ncc1Cl	79%
COC(=O)C1CCN(S(=O)(=O)c2cc3c4c(c2)C(C)C(=O)N4CCC3)CC1 (stereo unspecified)	99%
Cc1cc2nc(N(Cc3cccnc3)C(=O)c3ccc(Cl)s3)sc2cc1C	32% (active)
Cc1nn(S(=O)(=O)c2ccc(C(C)C)cc2)c(C)c1S(=O)(=O)N1CCCCC1	79%
CCOc1ccc(NC(=O)Cn2c(=O)n(-c3ccccc3)c(=O)c3ccc(C(=O)NCc4ccc5c(c4)OCO5)cc32)cc1	107%
O=C(NCC1CCCO1)c1cc2ccccc2oc1=O (stereo unspecified)	80%
Cc1cc(C)cc(NC(=O)CSc2nc(=O)[nH]c3c2CCC3)c1	112%
COc1ccc(-c2nc3sc(CCNC(=O)c4cc(Cl)ccc4OC)c(C)n3n2)cc1	73%
CCOC(=O)C1CCN(c2cc3c(cc2NC(=O)c2ccc(Cl)cc2)n(C)c(=O)n3C)CC1	93%
Cc1ccc(OCCn2c(COc3ccc(Cl)cc3)nc3ccccc32)cc1	65%
CCNC(=O)c1sc2ccccc2c1Cl	105%
COc1ccc(-c2cc(-c3ccccc3)nc(SCC(=O)Nc3ccccc3C)c2C#N)cc1	56% (active)
Cc1ccc(CNC(=O)C(C)n2c(=O)cc(C(F)(F)F)c3c(C)nn(C)c32)cc1 (stereo unspecified)	67%
CCn1c(=O)c2cc(C(=O)Nc3cc(OC)c(OC)c(OC)c3)sc2c2ccccc21	41% (active)
Cc1ccc(CNC(=O)CSc2c3c(nc4ccc(Cl)cc24)CCCC3)cc1	76%
COc1cccc(CC(=O)Nc2ccc3nc(N4CCC(C)CC4)cc(C)c3c2)c1	49%
COc1ccc(-c2noc(-c3nnn(-c4cc(C)ccc4C)c3N)n2)cc1	81%
COc1ccc(N2CCN(S(=O)(=O)c3ccc(C4CCCCC4)cc3)CC2)cc1	79%
CCn1c2ccccc2c2cc(CN3CCN(Cc4ccc(Br)cc4)CC3)ccc21	-1% (active)
CCOC(=O)c1c(C)[nH]c(C)c1S(=O)(=O)N(C)CC(=O)Nc1cccc(Cl)c1C	73%
COC(=O)c1cc(OC)c(OC)c(OC)c1NC(=O)c1cc(=O)n(C)c(=O)n1C	78%
COc1cc(C2c3c(oc4ccccc4c3=O)C(=O)N2c2ccccn2)cc(OC)c1OC (stereo unspecified)	146%
CCn1cc(C(=O)NCC(C)C)c(=O)c2cc(F)c(N3CCN(C(=O)c4ccco4)CC3)cc21	76%
COc1ccc(OC)c(C2Nc3c(C)cc(C)cc3-c3cc(C)nn32)c1 (stereo unspecified)	-3% (active)
O=C1CSC(c2ccccc2)N1Nc1nc(N2CCOCC2)nc(N2CCOCC2)n1 (stereo unspecified)	101%

Source: PubChem BioAssay AID463173 (ICCB-Longwood Screening Facility, Harvard Medical School, 2010)
